High-throughput results deposited in PubChem BioAssay by National Center for Advancing Translational Sciences (NCATS).
RORgamma inh: blocks mouse ROR gamma transcriptional activity; P51450; Drosophila S2 Gal4-RORgamma UAS-luciferase reporter, 20 h; Potency, µM (series often up to 53.6 µM), for the others: top-dose activity change, negative = inhibition, most hits filed as inhibitors; AID 2551; 310,000 tested, 5.4% active; further: nearly all actives have a fitted effect of over 60% in size
Target sequence (P51450 whole entry, looked up, the tested form may be a part): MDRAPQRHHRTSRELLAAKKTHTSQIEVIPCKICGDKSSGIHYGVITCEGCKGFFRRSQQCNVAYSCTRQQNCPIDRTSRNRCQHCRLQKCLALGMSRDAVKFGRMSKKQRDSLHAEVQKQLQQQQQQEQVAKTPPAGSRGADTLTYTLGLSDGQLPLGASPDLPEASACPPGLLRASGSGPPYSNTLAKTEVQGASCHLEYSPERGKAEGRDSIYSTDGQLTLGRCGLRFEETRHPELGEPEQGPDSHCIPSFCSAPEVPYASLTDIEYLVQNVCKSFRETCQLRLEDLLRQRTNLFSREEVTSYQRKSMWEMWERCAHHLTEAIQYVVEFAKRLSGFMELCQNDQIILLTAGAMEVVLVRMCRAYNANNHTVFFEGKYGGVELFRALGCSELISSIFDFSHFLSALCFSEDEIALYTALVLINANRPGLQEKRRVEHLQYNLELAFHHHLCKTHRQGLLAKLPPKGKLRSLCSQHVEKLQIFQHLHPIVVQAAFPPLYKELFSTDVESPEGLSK
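A Gal4/UAS one-hybrid system in insect cells: metallothionein-promoter Gal4–ROR gamma fusion plus Photinus luciferase reporter. Copper sulfate 700 uM final, 20 hr ambient incubation, luminescent detection after 10 min with reagent.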
Luc counter: Kinase-Glo luciferase inhibition (counter-screen) | Q27757 | Kinase-Glo luciferase, ATP luminescence, 8 min | Potency, µM (doses to about 38.3 µM), for the others: top-dose activity change, negative = inhibition, hits mostly inhibitors | 200,000 tested, 0.28% active; further: nearly all actives have a fitted effect of over 60% in size
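Kinase-Glo luciferase light output from ATP and luciferin was measured with 10 uM ATP, within the enzyme's linear range. Buffer: 50 mM imidazole pH 7.2, 50 mM KCl, 7 mM MgCl2, 0.01% Tween 20, 0.05% BSA; luminescence read after 8 min at ambient temperature.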
Gal4-VP16 FLuc: counter-screen for ROR gamma inhibitors: Gal4-VP16 reporter; Drosophila S2 Gal4-VP16 UAS-luciferase, luminescence, 20 h; Potency, µM (series often up to 53.6 µM), inactives show at the top dose activity, negative = inhibition, most hits filed as inhibitors; 310,000 tested, 3.5% active; AID 2546;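 further: Gal4-VP16 expression switched on by copper sulfate through the metallothionein promoter; nearly all actives have a fitted effect of over 50% in size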
Starred values were filed as active, the others as inactive; ? = inconclusive; nt = not tested or not shown; [ ] = dose if it differs, or a comment. Most compounds without a hit are left out; they make up all but 6.2% or so of the library. The call rests on the fitted dose curve; in most records, active means well fitted curve in the direction sought with a large enough effect; inconclusive means small, poorly fitted or top-dose-only effect, or another doubt; inactive means no such curve, though single readings can be large; an effect the other way counts as inactive or inconclusive. On the % scale 0 is the no-effect control and ±100 the full control effect; potency means the concentration at half of the fitted maximal effect.

SMILES | RORgamma inh | Luc counter | Gal4-VP16 FLuc
CCOC(=O)NC1(C(F)(F)F)NC(=O)N(C2CCCCC2)C1=O (configuration not stated) | 10% | -4% | -4%
COC(=O)c1c[nH]n2c(=O)cc(CCl)nc12 | 0% | 2% | 12%
COc1cc(O)c(C)c(O)c1 | 38% | -4% | 4%
Cc1cc(CC(C)C)n(-c2nc3ccccc3c(=O)n2OCc2ccccc2)n1 | 1.6µM* | -4% | ?
CCN(CC)CCn1c(=S)[nH]c2cc(C(=O)N3CC(C)CC(C)C3)ccc2c1=O (configuration not stated) | -22% | nt | 5%
COc1ccc(-c2cn(-c3ccc(OC)cc3)c3[n+]2-c2ccccc2CC3)cc1 | ? | -2% | 4.5µM*
CC1(C)CC(=O)C(C=NCCN2CCNCC2)=C(O)C1 | 3% | 1% | 1%
COc1cc(-c2ncc3ccccn23)cc(OC)c1OC | 4% | 0% | -4%
C/C(=N\NC1=NCCN1)c1ccc(Cl)cc1 | 2% | nt | -1%
COc1ccc(-c2n[nH]c(=S)n2-c2ccc3c(c2)OCCO3)cc1OC | -31% | 4% | 4%
CN1CCN(c2nc(-c3ccccc3)nc(-c3ccc(F)cc3)c2C#N)CC1 | -2% | -1% | -6%
O=C(Nc1nnc(-c2ccco2)o1)C1CC1 | 10µM* | 1% | ?
Cc1onc(-c2ccccc2Cl)c1C(=O)NCc1nc(-c2ccc(C(F)(F)F)cc2)no1 | 11% | nt | ?
COc1ccc(C(=O)/C(C#N)=N/Nc2ccc([N+](=O)[O-])cc2)cc1 | 5.6µM* | -4% | 3.5µM*
COc1cc(OC)cc(C(=O)NC(=S)NCCc2ccccc2)c1 | 0.71µM* | -12% | 0.63µM*
Cc1cc(OC(=O)Cc2cccc3ccccc23)c([N+](=O)[O-])c(=O)[nH]1 | 4% | -2% | -4%
CCC(C)[C@H](NC(=O)C1CC(=O)N(c2ccc3c(c2)OCO3)C1)C(=O)NC1CCCCC1 (some centres not stated) | 1% | nt | -11%
CCNC(=S)NNC(=O)CSc1nc2ccccc2[nH]1 | 4µM* | 1% | 13µM*
COc1ccc(/C=C2/C(=O)ON=C2c2ccccc2)cc1OC | 1% | -5% | ?
COc1cc(NC(=S)NCCCO)c(OC)cc1Cl | -35% | 0% | 14%
COc1ccc(-c2nnc(SCC(=O)NC(C)c3ccccc3)o2)cc1 (configuration not stated) | -11% | -2% | 14%
CO[C@H]1COC(=O)[C@@H](C)COC(=O)[C@@H](Cc2ccccc2)NC(=O)C/C=C\[C@H]1C | -18%[10 µM] | nt | -11%[10 µM]
O=C(Nc1cccc2ccccc12)N1CCOCC1 | -6% | 2% | -1%
COCCNc1c2c(nc3c(-c4ccccc4)c(C)nn13)CCC2 | -40% | nt | -3%
CC(/C=C/C(=O)NO)=C\[C@@H](C)C(=O)c1ccc(N(C)C)cc1 | -12% | 1%[39.9 µM] | -16%
SMILES | RORgamma inh | Luc counter | Gal4-VP16 FLuc
O=C(N/N=C/c1ccncc1)c1cc2ccccc2o1 | 37% | 1% | -3%
CCOC(=O)C(=O)/C(=C\N(C)C)c1onc(-c2c(Cl)cccc2Cl)c1C(=O)OC | 57% | 3% | 1%
COc1cccc(-c2nn(-c3ccccc3)cc2CNC(C)Cn2cncn2)c1 (configuration not stated) | 3% | -12% | -12%
Cc1ccc(Nc2nc(N)nc(CSc3nncn3C)n2)cc1 | -84% | -1% | 11µM*
COc1ccc(/C=C/c2c([N+](=O)[O-])c(=O)n(C)c(=O)n2C)c(OC)c1 | -19% | -1% | -11%
Cc1ccc(-c2c[nH]c(=S)n2-c2ccccc2)cc1 | 1.3µM* | -1% | 5µM*
CCOc1ccc(S(=O)(=O)Nc2ccc(C(=O)N/N=C(\C)c3ccc(-n4ccnc4)cc3)cc2)cc1 | 14% | 2% | 0%
O=S1(=O)N=C(N(CCO)/N=C/C=C/c2ccccc2)c2ccccc21 | 40%[10 µM] | -1% | -10%
COc1ccc(OC)c(-c2csc(NC(=O)c3ccc(F)cc3)n2)c1 | 11µM* | nt | 10µM*
O=C(Nc1nccs1)c1ccc(Cl)c(S(=O)(=O)N2CCCCC2)c1 | 10µM* | -3% | ?
CC(N=C1CC(C)(C)CC(=O)/C1=C(/O)CCCN1C(=O)c2ccccc2C1=O)C(=O)O (configuration not stated) | -18% | 3% | -2%
Cc1nc(S/C(=C/c2ccc(-c3ccc(Cl)cc3)o2)C(=O)O)n[nH]1 | 1.4µM* | 0% | 2.8µM*
COc1ccc2nc(NC(=O)Nc3ccccc3OC)sc2c1 | 1% | nt | -1%
CCOc1ccc(NC(=S)Nc2cccc3ccccc23)cc1 | 7.9µM* | nt | 8.9µM*
COc1ccc(Cl)cc1NC(=S)NNC(=O)C1(C)CC1(Cl)Cl (configuration not stated) | -31% | -2% | -11%
COCCNC(=O)[C@@]1(Cc2ccccc2)C=C[C@@H](C)N1C(=O)OC | -4% | -6% | 4%
CCNC(=S)N(CCCN(C)C)Cc1cc2cc3c(cc2[nH]c1=O)OCCO3 | -2% | nt | -4%
CC(C)CC(=O)N1CCN(Cc2ccc(Br)cc2)CC1 | 7% | nt | 0%
CN(C)CCNC(=S)Nc1ccc(Cl)cc1 | 2% | 1% | -3%[0.365 µM]
COc1ccc(C(NC(C)=O)c2cc(Cl)c3cccnc3c2O)cc1 (configuration not stated) | 2µM* | nt | 1.6µM*
CC12CC3CC(C)(C1)CC(C(=O)N1CCCC1)(C3)C2 | -18% | nt | -3%
O=C(COC(=O)c1ccc2[nH]c3c(c2c1)CCCC3)Nc1ccccc1Cl | 3% | 2% | -10%
COc1ccc(C(=O)Nc2ccccc2C(=O)N/N=C/c2ccncc2)cc1OC | 3.5µM* | nt | 5.6µM*
c1ccc(-c2nc(N3CCCCCC3)nc(-n3ccnc3)n2)cc1 | ? | 0% | 0%
CCOC(=O)c1ccc(NC(=S)Nc2ccccn2)cc1 | 3.2µM* | 0% | -5%[0.365 µM]
SMILES | RORgamma inh | Luc counter | Gal4-VP16 FLuc
N#Cc1cc(-c2ccccc2)nc(NN)n1 | ? | nt | -19%
Cn1c(-c2ccc(-c3ccccc3)cc2)c[nH]c1=S | 0.79µM* | nt | 2.2µM*
CNc1ncnc2ccc(-c3cccc(OC)c3)cc12 | 37% | nt | -12%
C/C(=C\C(=O)Nc1nccs1)c1ccccc1 | 8.9µM* | 7% | 11µM*
Cc1cc(C)nc(Sc2ncnc(N)c2[N+](=O)[O-])n1 | 6.3µM* | -2% | 8.9µM*
Cc1ccc2ccc(C(Nc3cccc(C(F)(F)F)c3)c3cccnc3)c(O)c2n1 (configuration not stated) | 7.1µM* | 2% | ?
COC(=O)c1cc(OC)c(OC)cc1NC(=S)NC(=O)c1ccco1 | 8.9µM* | nt | -24%
Cc1c(C(=O)NC2CCCCC2C)oc2ccccc12 (configuration not stated) | 11µM* | nt | 5.6µM*
CC(C)(C)C1CCc2c(C(=O)NNC(=O)/C=C/C(=O)O)csc2C1 (configuration not stated) | ? | -1% | 14µM*
O=C(Cn1c(=S)[nH]c2ccccc2c1=O)N1CCc2ccccc2C1 | -15% | 1% | 9%
CC(C)CC(=O)NC(c1ccccc1Cl)c1c(O)ccc2ccccc12 (configuration not stated) | -5%[10 µM] | -1% | -13%
COc1cc(CNc2ccc3[nH]c(=O)[nH]c3c2)ccc1OCc1ccc(F)cc1 | ? | nt | 3%
COc1ccc(C(=O)CC(=O)C(=O)Nc2ccccc2OC)cc1 | 5.6µM* | nt | 4.5µM*
